{
  "source": "PubChem BioAssay (NCI)",
  "note": "The panel holds about 83,000 compounds, 20% with a hit somewhere; the sample as a whole holds those more often.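 How to read the values: 0–100, growth inhibition (40 = 60% inhibited); 0, no net growth; -100 to 0, cell death (-40 = 40% of starting cells died; -100 = all dead).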 Values without a mark were called inactive. The source made the active and inactive calls. The calls were made as follows: active = growth percent below 10; inactive = the rest.",
  "data": [
    {"test_system": "HL-60(TB) leukemia", "experiment": "NCI-60 one-dose screen, 48 h (100 = growth as untreated, 0 = no growth, -100 = all killed)", "conditions": "10 µM unless noted", "values": [
      {"smiles": "O=C1C[C@@H](c2ccccc2)Oc2c(Cc3ccccc3O)c(O)c(Cc3cc(Cc4cc(Cc5ccccc5O)ccc4O)ccc3O)c(O)c21", "growth": "95.1%"},
      {"smiles": "Nc1c(C(=O)c2ccc(Br)cc2)oc2nc(-c3cnccn3)cc(-c3cccs3)c12", "growth": "100%"},
      {"smiles": "CS(=O)(=O)c1ccc(-c2nc3ccccn3c2C=Nc2ccc(Cl)cc2)cc1", "growth": "59.7%"},
      {"smiles": "O=C(O)c1cn(C2CC2)c2cc(N3CCN(C(=O)CN4C(=O)CSC4=O)CC3)c(F)cc2c1=O", "growth": "135%"},
      {"smiles": "Cc1ccc(NC(=S)NNC(=S)Nc2ccc(C)cc2)cc1", "growth": "97.1%"},
      {"smiles": "CCc1nn2c(C)cc(C)nc2c1Cc1ccc(/C=C/CN2CCN(CCOCCOCCN3CCN(C/C=C/c4ccc(Cc5c(CC)nn6c(C)cc(C)nc56)cc4)CC3)CC2)cc1", "growth": "-51.4% (active)"},
      {"smiles": "CC1(COc2ccc3ncc(C#Cc4cncc(C(=O)Nc5cc(C(C)(C)C)on5)c4)n3n2)COC1", "growth": "23%"},
      {"smiles": "COc1ccc(/C=N/Nc2nc(N/N=C/c3ccc(OC)cc3O)nc(N3CCOCC3)n2)c(O)c1", "growth": "30.9%"},
      {"smiles": "O=C(CN1CCOCC1)NNc1ncnc2ccccc12", "growth": "53%"},
      {"smiles": "NC(N)=Nc1ccc(Oc2cccc(Nc3ccc(Br)c(C(F)(F)F)c3)c2)cc1", "growth": "-50.3% (active)"},
      {"smiles": "CNCc1cccc2c1OCCCCCCC(C)(O)CC(C)(C)S(=O)(=O)c1ccc(cc1)-c1cnc(N)c(n1)C(=O)N2", "note": "(stereo not drawn)", "growth": "-44.1% (active)"},
      {"smiles": "CC[C@@H](CO)Nc1ccc2ncc(C#Cc3cncc(C(=O)Nc4ccc(CN5CCN(C)CC5)c(C(F)(F)F)c4)c3)n2n1", "growth": "-27.3% (active)"},
      {"smiles": "NC(N)=Nc1ccc(Oc2cccc(Nc3cccc(C(F)(F)F)c3)c2)cn1", "growth": "-64.4% (active)"}
    ]}
  ]
}
